# High-throughput results from PubChem.
# HCV inh = HCV inhibition | Huh7.5.1 HCVcc-Cre infection, luciferase reporter, 44 h | Potency, µM (top dose mostly 41.8 µM), without a hit: top-dose activity change, negative = inhibition, usual class: inhibitors | 340,000 compounds, 3.4% hits | AID 651820; active means well fitted inhibition curve with a large enough effect; inconclusive means small, poorly fitted or top-dose-only effect, or another doubt; inactive means no such curve, though single readings can be large or run the other way; further: potency means the concentration at half of the fitted maximal effect; on the % scale 0 is the no-effect control and ±100 the full control effect
#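 1,000 cells/well; 4 h culture; + compound; + HCVcc-Cre (~0.5 moi); 44 h; luciferase substrate, RT 15 min; read 15 sec.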
# HCMV inh = inhibitors of human cytomegalovirus; HFF cells, HCMV-luciferase reporter, 72 h; stronger effect = lower value; activity change, negative = inhibition, % at 57.5 µM; 410,000 compounds, 4.5% hits; in the data active means activity change below about -60%; inconclusive means no clear call, values can overlap the other calls; inactive means above about -39%; further: on the % scale 0 is the no-effect control and ±100 the full control effect
#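 Human foreskin fibroblasts infected with luciferase-reporter HCMV at MOI 1 PFU/cell, compounds at two doses. Luciferase measured 72 h post infection; normalized to buffer-only basal and Salinomycin (10uM) controls.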
# LASV entry inh = inhibitors of Lassa virus binding or cell entry; 300,000 compounds, 1.2% hits; Potency, µM (doses to about 37.9 µM), for the others: at the highest dose activity change, negative = inhibition, usual class: inhibitors; Lassa virus pseudotype entry inhibition, cell reporter; calls by dose curve; tested in HEK293 cells; further: potency means the concentration at half of the fitted maximal effect; on the % scale 0 is the no-effect control and ±100 the full control effect; nearly all actives have a fitted effect of over 50% in size
# MARV entry inh = inhibitors of Marburg virus binding or cell entry; Marburg virus pseudotyped entry inhibition, cell reporter; Potency, µM (doses to about 37.8 µM), inactives show top-dose activity change, negative = inhibition, most hits filed as inhibitors; 300,000 compounds, 1.8% hits; AID 540276; calls by dose curve; tested in HEK293 cells; further: potency means the concentration at half of the fitted maximal effect; on the % scale 0 is the no-effect control and ±100 the full control effect
# FMDV inh = antivirals against foot and mouth disease virus. FMDV antiviral cell-based qHTS. Potency, µM (series often up to 57.9 µM), without a hit: at the top dose activity change, negative = inhibition, most hits filed as inhibitors. 410,000 compounds, 1.2% hits. AID 1159524; calls by dose curve; tested in HEK293T cells; further: read-out not given here; potency means the concentration at half of the fitted maximal effect; on the % scale 0 is the no-effect control and ±100 the full control effect; nearly all actives have a fitted effect of over 45% in size
# SARS PLP yeast = SARS-CoV PLP inhibition in yeast | 330,000 compounds, 0.19% hits | Potency, µM (highest dose often 32.9 µM), for inactives: at the top dose activity, positive = growth rescue, usual class: activators | S. cerevisiae expressing SARS-CoV PLpro, growth rescue | AID 485353; calls by dose curve; further: potency means the concentration at half of the fitted maximal effect; 0% is about no effect; nearly all actives have a fitted effect of over 55% in size
# * = called active by the depositor; ? = inconclusive; . = no result shown; [ ] = remark or other dose. Rows were chosen to be rich in hits. Some 8% of all compounds tested hit in one or more screens of this group.
SMILES,HCV inh,HCMV inh,LASV entry inh,MARV entry inh,FMDV inh,SARS PLP yeast
COc1cccc(CO[C@H]2C=C[C@@H](c3ccccc3)O[C@H]2COC(C)=O)c1,.,.,.,8%[14.2 µM],.,.
COc1ccc(C2=NN(C(=O)c3ccco3)C(c3cccs3)C2)cc1OC (stereo unspecified),.,62,.,.,8%,.
CCCOc1ccc(C(=O)N2CC3(CC(c4cccc(NC(=O)[C@@H]5CCC(=O)N5)c4)=NO3)C[C@H]2C(=O)NC2(C(N)=O)CC2)cc1 (stereo partly specified),2%,-64*,.,0%,-15%,6%
COc1ccc(C(CCNCc2ccc(OC(C)C)cc2)c2ccccc2OC)cc1 (stereo unspecified),?,-70*,.,.,?,-4%
O=C(Nc1ccc(-c2nc3ncccc3o2)cc1)c1ccc([N+](=O)[O-])o1,3.5µM*,-76*,5%[46.1 µM],-3%[46.1 µM],4%,-9%
Cc1ccc(NC(=O)COC(=O)c2c(-c3ccccc3)noc2C)cc1,?,-8,.,.,-26%,-9%
O=C(Nc1cccc(S(=O)(=O)Nc2ccccc2Cl)c1)c1ccc(Cl)nc1,?,-86*,?,?,28µM*,-4%
CCCC[C@@H]1CNCCN1CCc1cc(C(F)(F)F)cc(C(F)(F)F)c1,?,32,.,.,-10%,-7%
CCCCCCn1ccc(=N)cc1,0.79µM*,-80*,?,13µM*,0%,6%
COc1ccc(C)cc1N=Nc1ccc(O)c2ncccc12,?,-100*,.,.,-23%,?
Cc1cccc(-n2c3nc(=O)[nH]c(=O)c-3cc3c(Cl)cccc32)c1C,.,-2,-1%[46.1 µM],.,?,.
CN1CCN(c2ncnc3scc(-c4ccccc4Cl)c23)CC1,-16%,-73*,-13%,?,?,-6%
COc1ccc2c(c1)cc(C(=O)N[C@@H](Cc1ccccc1)C(=O)O)n2C,-6%,-13,.,.,-15%,1%
O=C(c1ccc(Cl)c(Cl)c1)c1cc(-c2ccccn2)c(N2CCOCC2)s1,1%,-75*,-10%,?,-23%,-15%
COC(=O)C[C@H]1c2ccccc2C2=C(C[C@@H](C)[C@H]3C(=O)N(c4ccccc4)C(=O)[C@@H]23)N1C(=O)OC,.,.,?,-16%[14.2 µM],.,.
COc1ccc(OC)c(NC(=S)N2CCN(c3ccccn3)CC2)c1,23%,-28,?,-2%[46.1 µM],15%,-19%
COc1ccc2cc([C@H](C#N)C3CCCC3)ccc2c1,.,-9,.,.,.,.
O=C(CSc1nnc(-c2ccccc2Cl)o1)N1CCCC1,-21%,15,2.8µM*,?,40%,-1%
O=C(Nc1ccccn1)C1CCN(S(=O)(=O)c2ccc3c(c2)OCCCO3)CC1,4%,?,2%,?,?,8%
Nc1nc(NCC2CCCO2)nc(Nc2ccc(Cl)cc2)c1[N+](=O)[O-] (stereo unspecified),-10%,-69*,-7%,-19%[14.2 µM],-25%,1%
CS(=O)(=O)CCNCc1ccc(-c2ccc3ncnc(Nc4ccc(OCc5cccc(F)c5)c(C(F)(F)F)c4)c3c2)o1,.,.,20µM*,.,.,.
COc1ccccc1O,-6%,32,.,.,-2%,-5%
COc1ccccc1C1CCN(Cc2ccc(Cl)cc2Cl)CC1,-14%,-1,-7%[46.1 µM],?,-14%,-2%
COC(=O)[C@@]1(Cc2ccc(OC)cc2)[C@H]2c3cc(C(=O)N4CCCC4)n(Cc4ccc(S(C)(=O)=O)cc4)c3C[C@H]2CN1C(=O)c1ccccc1,.,-66*,.,.,-16%,.
Cc1[nH]c2ccccc2c1C(=O)COC(=O)c1cccc(S(=O)(=O)N2CCCCC2)c1,?,-78*,?,?,-4%,21%
SMILES,HCV inh,HCMV inh,LASV entry inh,MARV entry inh,FMDV inh,SARS PLP yeast
O=[N+]([O-])c1ccc(Oc2ccc(F)cc2)c2ccncc12,?,-68*,-18%,2%,?,-38%
Cc1[nH]c2ccccc2c1C(=O)CNc1nccs1,22µM*,26,15%,15%,-3%,0%
CCOc1ccccc1N1CCN(C(=O)c2ccc(S(=O)(=O)Nc3ccccc3)cc2)CC1,10µM*,?,.,.,-28%,5%
Cc1ccc(NC(=O)c2ccc(Cl)c(S(=O)(=O)N3CCCC3)c2)nc1,?,?,-12%[46.1 µM],-18%,?,-3%
CCOc1ccc(-c2nc3c(s2)CCc2onc(-c4ccc(OC)cc4)c2-3)cc1,9%,-60*,.,.,-15%,.
Cc1cc(C)cc(N(CC(=O)Nc2ccccc2-c2ccccc2)S(=O)(=O)c2ccccc2)c1,14%,-22,21%,2%,0%,-11%
CC(C)=Cc1cccc2[nH]c(O)c(N=Nc3ccc(S(N)(=O)=O)cc3)c12,.,.,4µM*,.,.,.
CCc1c(C)sc(NC(=O)c2cccs2)c1C(=O)OC(C)C,?,?,?,9.2µM*,.,1%
COC(=O)N[C@@H](C=Cc1ccccc1)C[N+](=O)[O-],.,.,.,7%[14.2 µM],.,.
COc1ccc([C@H]2C[C@H](c3ccc(C)cc3)Nc3nc(N)nn32)cc1,.,.,.,7%,.,.
COc1ccc(NC(=O)c2cc(-c3cc(F)ccc3OC)n[nH]2)cc1OC,.,-21,.,.,-4%,.
CC(=O)N1CCN(c2ccc(NC(=O)c3ccc(Br)o3)cc2Cl)CC1,-19%,-31,.,.,18%,-1%
Cc1ccc(NC(=O)c2ccccc2[N+](=O)[O-])cc1[N+](=O)[O-],.,28,.,.,.,.
CCn1c2c(c(=O)n3ncc(C(=O)N4CCN(c5ccc(C(C)=O)cc5)CC4)c13)CN(Cc1ccc(OC)cc1)CC2,.,-36,10µM*,.,20µM*,.
Cc1c(C(=O)N(C)C)sc2c1c(=O)n(-c1ccc(Cl)c(Cl)c1)c(=O)n2CC(=O)Nc1cccc(C(F)(F)F)c1,.,168,-9%[46.1 µM],.,-20%,.
CC1=C(c2ccc(C)c(C)c2)S(=O)(=O)N=C1N1CCC(C(=O)Nc2ccc(Cl)cc2)CC1,.,-84*,-18%[46.1 µM],.,-29%,.
CCc1ccc(NC(=O)c2ccc3c(c2)C(=O)N(CCOC)C3Nc2ccc(CC)cc2)cc1 (stereo unspecified),-19%,-90*,26%,-1%,28%,0%
Cc1ccc(CSc2ccc3nnc(-c4cccnc4)n3n2)cc1,9%,123,3%,4%,?,9%
O=C(CCCOc1ccccc1)Nc1ccc(Cl)c(S(=O)(=O)N2CCOCC2)c1,7.1µM*,-73*,18µM*,?,28µM*,0%
COc1ccc(OC)c(-n2nnnc2SCC(=O)Nc2ccc(C(=O)N3CCCCC3)cc2)c1,-24%,-64*,-17%,-23%,.,-1%
CC(=O)C1=C(S(=O)(=O)c2ccc(C)cc2)CS(=O)(=O)C1,-9%,-100*,-10%[46.1 µM],-3%[46.1 µM],?,0%
Cn1c(CNC(=O)CNC(=O)c2ccc(F)cc2)cc(=O)n(C)c1=O,6%,-17,.,.,-12%,?
